Data: PubChem BioAssay AID1159580 (chemical genetic matrix, 2015)
About 2,000 (36%) of roughly 5,500 compounds were called active. Roughly 18% stayed inconclusive and do not appear here. Cut-off read from the data, not from the text of the source: active = normalized growth mostly below about 0.91 (no sharp cut-off); inconclusive = no clear call, values can overlap the other calls; inactive = mostly above about 0.92. The list shows a part of the results.

Test: chemical genetic growth profiling, strain panel (AID 1159580);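 note: tested at 20 µM; growth read once vehicle control cultures reached saturation at 30 °C; 1 = growth at the plate median or of vehicle wells; lower values mean less growth of the strain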
Details: growth OD

Measured: normalized growth

COc1cc(-c2coc3cc(OC)c(OC)c(OC)c3c2=O)cc(OC)c1OC
inactive: S. cerevisiae deletion strains, locus YJR066W, strain TOR1, hits give low values 0.99 | S. cerevisiae deletion strains, locus YJR075W, strain HOC1, hits give low values 0.975 | S. cerevisiae deletion strains, locus YKL009W, strain mrt4, hits give low values 0.98 | S. cerevisiae deletion strains, locus YKL068W, hits give low values 0.988 | S. cerevisiae deletion strains, locus YKL085W, strain MDH1 (second series), hits give low values 0.973 | S. cerevisiae deletion strains, locus YKL085W, strain MDH1, hits give low values 0.973 | S. cerevisiae deletion strains, locus YKL160W, strain elf1, hits give low values 0.994 | S. cerevisiae deletion strains, locus YKR001C, strain vps1, hits give low values 1.02 | S. cerevisiae deletion strains, locus YKR026C, strain gcn3, hits give low values 0.997 | S. cerevisiae deletion strains, locus YKR091W, strain srl3, hits give low values 1 | S. cerevisiae deletion strains, locus YLL001W, strain dnm1, hits give low values 0.96 | S. cerevisiae deletion strains, locus YLL026W, hits give low values 0.996 | S. cerevisiae deletion strains, locus YLL041C, strain sdh2, hits give low values 0.996 | S. cerevisiae deletion strains, locus YLR027C, strain aat2, hits give low values 1.01 | S. cerevisiae deletion strains, locus YLR039C, strain RIC1, hits give low values 1 | S. cerevisiae deletion strains, locus YLR058C, strain SHM2, hits give low values 0.99 | S. cerevisiae deletion strains, locus YLR102C, strain apc9, hits give low values 1 | S. cerevisiae deletion strains, locus YLR113W, strain HOG1, hits give low values 0.98 | S. cerevisiae deletion strains, locus YLR221C, strain rsa3, hits give low values 0.997 | S. cerevisiae deletion strains, locus YLR258W, strain gsy2, hits give low values 0.989 | S. cerevisiae deletion strains, locus YLR262C, strain YPT6 (second series), hits give low values 0.972 | S. cerevisiae deletion strains, locus YLR262C, strain YPT6, hits give low values 1.01 | S. cerevisiae deletion strains, locus YLR268W, strain sec22, hits give low values 1.03 | S. cerevisiae deletion strains, locus YLR320W, strain mms22, hits give low values 1.01 | S. cerevisiae deletion strains, locus YLR330W, strain CHS5, hits give low values 0.998 | S. cerevisiae deletion strains, locus YLR342W, strain FKS1 (second series), hits give low values 1.08 | S. cerevisiae deletion strains, locus YLR342W, strain FKS1, hits give low values 1.01 | S. cerevisiae deletion strains, locus YLR357W, strain rsc2, hits give low values 0.953 | S. cerevisiae deletion strains, locus YLR370C, strain arc18, hits give low values 0.997 | S. cerevisiae deletion strains, locus YLR371W, strain rom2, hits give low values 1.01 | S. cerevisiae deletion strains, locus YLR384C, strain iki3, hits give low values 0.982 | S. cerevisiae deletion strains, locus YLR418C, strain cdc73, hits give low values 0.984 | S. cerevisiae deletion strains, locus YML016C, strain PPZ1, hits give low values 1 | S. cerevisiae deletion strains, locus YML032C, strain rad52, hits give low values 1.01 | S. cerevisiae deletion strains, locus YML120C, strain ndi1, hits give low values 0.997 | S. cerevisiae deletion strains, locus YML124C, strain tub3, hits give low values 0.989 | S. cerevisiae deletion strains, locus YMR058W, strain fet3, hits give low values 1.01 | S. cerevisiae deletion strains, locus YMR078C, strain ctf18, hits give low values 1.01 | S. cerevisiae deletion strains, locus YMR125W, strain sto1, hits give low values 0.992 | S. cerevisiae deletion strains, locus YMR129W, hits give low values 0.989 | S. cerevisiae deletion strains, locus YMR205C, strain PFK2, hits give low values 1.01 | S. cerevisiae deletion strains, locus YMR223W, strain ubp8, hits give low values 0.998 | S. cerevisiae deletion strains, locus YMR231W, strain pep5, hits give low values 0.987 | S. cerevisiae deletion strains, locus YMR307W, strain GAS1, hits give low values 1.13 | S. cerevisiae deletion strains, locus YNL067W, strain RPL9B, hits give low values 0.973 | S. cerevisiae deletion strains, locus YNL071W, strain lat1, hits give low values 1 | S. cerevisiae deletion strains, locus YNL183C, strain NPR1, hits give low values 0.984 | S. cerevisiae deletion strains, locus YNL209W, strain ssb2, hits give low values 1 | S. cerevisiae deletion strains, locus YNL233W, strain BNI4, hits give low values 0.982 | S. cerevisiae deletion strains, locus YNL248C, strain rpa49, hits give low values 0.983 | S. cerevisiae deletion strains, locus YNL250W, strain rad50, hits give low values 0.944 | S. cerevisiae deletion strains, locus YNL271C, strain bni1, hits give low values 0.995 | S. cerevisiae deletion strains, locus YNL298W, strain CLA4, hits give low values 0.996 | S. cerevisiae deletion strains, locus YNL307C, strain MCK1, hits give low values 1 | S. cerevisiae deletion strains, locus YNL322C, strain KRE1 (second series), hits give low values 0.998 | S. cerevisiae deletion strains, locus YNR049C, strain mso1, hits give low values 1 | S. cerevisiae deletion strains, locus YNR052C, strain pop2, hits give low values 0.977 | S. cerevisiae deletion strains, locus YOL012C, strain htz1 1.11 | S. cerevisiae deletion strains, locus YOL147C, strain pex11, hits give low values 0.998 | S. cerevisiae deletion strains, locus YOR001W, strain rrp6, hits give low values 0.997 | S. cerevisiae deletion strains, locus YOR061W, strain CKA2, hits give low values 1.01 | S. cerevisiae deletion strains, locus YOR069W, strain VPS5, hits give low values 0.989 | S. cerevisiae deletion strains, locus YOR070C, strain gyp1, hits give low values 0.991 | S. cerevisiae deletion strains, locus YOR080W, strain dia2, hits give low values 0.995 | S. cerevisiae deletion strains, locus YOR083W, strain WHI5, hits give low values 0.996 | S. cerevisiae deletion strains, locus YOR106W, strain vam3, hits give low values 0.988 | S. cerevisiae deletion strains, locus YOR136W, strain idh2, hits give low values 0.993 | S. cerevisiae deletion strains, locus YOR144C, strain elg1, hits give low values 0.997 | S. cerevisiae deletion strains, locus YOR184W, strain ser1, hits give low values 1.08 | S. cerevisiae deletion strains, locus YOR231W, strain MKK1, hits give low values 1.04 | S. cerevisiae deletion strains, locus YOR265W, strain rbl2, hits give low values 1.01 | S. cerevisiae deletion strains, locus YOR270C, strain vph1, hits give low values 1.01 | S. cerevisiae deletion strains, locus YOR290C, strain snf2, hits give low values 1.01 | S. cerevisiae deletion strains, locus YOR316C, strain cot1, hits give low values 0.99 | S. cerevisiae deletion strains, locus YPL051W, strain arl3, hits give low values 0.994 | S. cerevisiae deletion strains, locus YPL055C, strain LGE1, hits give low values 1.03 | S. cerevisiae deletion strains, locus YPL078C, strain atp4, hits give low values 0.998 | S. cerevisiae deletion strains, locus YPL106C, strain sse1, hits give low values 0.984 | S. cerevisiae deletion strains, locus YPL240C, strain hsp82, hits give low values 1 | S. cerevisiae deletion strains, locus YPL256C, strain CLN2, hits give low values 1.03 | S. cerevisiae deletion strains, locus YPR119W, strain clb2, hits give low values 0.975 | S. cerevisiae deletion strains, locus YPR141C, strain kar3, hits give low values 0.972 | S. cerevisiae deletion strains, locus YPR163C, strain tif3, hits give low values 1 | S. cerevisiae deletion strains, locus YPR167C, strain met16, hits give low values 0.995 | S. cerevisiae deletion strains, strain wtn01, hits give low values 1.03 | S. cerevisiae strains, strain wild type, hits give low values 1.02
